Assay results taken from PubChem BioAssay (EPA / NIEHS).
Results filed as inconclusive are left out. Some structures have more than one record in an assay (separate samples or runs), and their calls can disagree. Active and inactive are the calls of the source. Rule for the calls, unless noted: active = hit-call score of the fitted dose curve at least 0.9, where 1 is the maximum; inactive = score below 0.9.

Key:
[1] = ATG_TAL_CIS: Attagene CIS-FACTORIAL HepG2 Assay for human TAL Basal Promoter (AID 2282966); conditions: HepG2 Attagene cis-factorial TAL promoter reporter; actives raise or lower the signal;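 note: background control endpoint measuring basal TAL promoter reporter mRNA not a specific factor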
Outline: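 HepG2 cells were transiently transfected with promoter-driven multiplexed reporter units and dosed for 24 h. Reporter mRNA was measured by RT-PCR with capillary electrophoresis fluorescence; bidirectional fits used DMSO as baseline, serving as a background control.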

[2] = ATG_TGFb_CIS: Attagene CIS-FACTORIAL HepG2 Assay for human Transforming Growth Factor (TGF) (AID 2282967); conditions: HepG2 Attagene CIS TGFb reporter, mRNA transcription; actives raise or lower the signal
Outline: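 Bidirectional fitting relative to DMSO gave the endpoint. Underlying data: reporter mRNA from HepG2 cells carrying transiently transfected cis-regulated reporter constructs, harvested 24 h after dosing and analyzed by RT-PCR and capillary electrophoresis.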

[3] = ATG_VDRE_CIS: Attagene CIS-FACTORIAL HepG2 Assay for human Vitamin D Receptor Element (VDRE) (AID 2282968); conditions: HepG2 VDRE cis-reporter transcription, actives raise or lower the signal
Outline: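 RT-PCR/CE readout of reporter mRNA; HepG2, transient transfection, 24 h dosing; DMSO baseline; bidirectional analysis.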

[4] = biological target: X-box-binding protein 1 (Homo sapiens) (UniProt P17861); experiment: ATG_Xbp1_CIS: Attagene CIS-FACTORIAL HepG2 Assay for human X-box Binding Protein 1 (XBP1) (AID 2282972); conditions: HepG2 XBP1 cis-element reporter, Attagene multiplex; actives raise or lower the signal
Chain of X-box-binding protein 1 (Homo sapiens) (P17861 whole entry, looked up): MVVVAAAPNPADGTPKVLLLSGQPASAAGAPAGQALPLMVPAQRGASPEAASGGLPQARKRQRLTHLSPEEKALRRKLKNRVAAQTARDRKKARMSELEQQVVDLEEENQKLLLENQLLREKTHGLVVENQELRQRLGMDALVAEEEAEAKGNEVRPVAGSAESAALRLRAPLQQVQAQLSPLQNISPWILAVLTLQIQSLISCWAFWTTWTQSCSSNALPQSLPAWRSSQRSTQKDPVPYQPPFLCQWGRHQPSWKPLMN
Outline: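 HepG2, transient MRTU transfection (cis-promoter driven), 24 h compound exposure. Total RNA → oligo(dT) RT → PCR → 6-FAM labeling → HpaI cut → CE. Bidirectional fit vs DMSO.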

[5] = ATG_M_19_TRANS: Attagene TRANS-FACTORIAL HepG2 Assay for M19 Transcription Factor (Internal Marker) (AID 2282974; active = hit-call score of the fitted dose curve at least 0.9, where 1 is the maximum); conditions: HepG2 Attagene TRANS-FACTORIAL M19 internal marker reporter
Outline: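 Using RT-PCR and capillary electrophoresis, reporter mRNA from transiently transfected human HepG2 cells was quantified following 24 h exposure; activity was fitted in the positive direction against DMSO.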

[6] = ATG_GAL4_TRANS: Attagene TRANS-FACTORIAL HepG2 Assay for GAL4 (Internal Marker) (AID 2282976; active = hit-call score of the fitted dose curve at least 0.9, where 1 is the maximum); conditions: HepG2 Attagene TRANS GAL4 internal marker reporter
Outline: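 HepG2 cells transiently transfected with multiplexed GAL4-UAS reporter constructs were dosed for 24 h. Reporter mRNA was measured by RT-PCR, 6-FAM primer extension, HpaI digestion and capillary electrophoresis, and gain of signal was fitted relative to DMSO.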

[7] = biological target: Nuclear receptor subfamily 1 group I member 3 (Homo sapiens) (UniProt Q14994); experiment: ATG_CAR_TRANS: Attagene TRANS-FACTORIAL HepG2 Assay for human Constitutive Androstane Receptor (CAR) (AID 2282969; active = hit-call score of the fitted dose curve at least 0.9, where 1 is the maximum;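 note: activators raise reporter mRNA above DMSO so AC50 marks induction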); conditions: HepG2 Attagene TRANS-FACTORIAL CAR reporter
Chain of Nuclear receptor subfamily 1 group I member 3 (Homo sapiens) (Q14994 whole entry, looked up, the tested form may be a part): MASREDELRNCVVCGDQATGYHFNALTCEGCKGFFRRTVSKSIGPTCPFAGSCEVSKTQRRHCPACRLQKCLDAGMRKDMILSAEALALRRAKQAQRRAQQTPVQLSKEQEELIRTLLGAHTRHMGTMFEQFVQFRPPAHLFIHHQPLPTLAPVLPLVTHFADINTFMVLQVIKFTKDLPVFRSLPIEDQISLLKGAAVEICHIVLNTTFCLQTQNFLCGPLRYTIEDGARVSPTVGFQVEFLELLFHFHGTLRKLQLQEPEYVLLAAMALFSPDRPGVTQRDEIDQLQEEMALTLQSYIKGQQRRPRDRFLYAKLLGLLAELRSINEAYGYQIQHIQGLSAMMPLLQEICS
Outline: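 HepG2 cells transiently transfected with multiplexed GAL4-UAS reporter units expressing chimeric NR-Gal4 proteins; compound exposure 24 h. Reporter mRNA measured by RT-PCR, 6-FAM labelling, HpaI digestion and capillary electrophoresis; gain-of-signal fitted against DMSO baseline.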

[8] = biological target: Estrogen-related receptor gamma (Homo sapiens) (UniProt P62508); experiment: ATG_ERRg_TRANS: Attagene TRANS-FACTORIAL HepG2 Assay for human Estrogen-Related Receptor gamma (ERRg) (AID 2282977; active = hit-call score of the fitted dose curve at least 0.9, where 1 is the maximum;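 note: hits increase reporter signal over DMSO so potencies reflect activators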); conditions: HepG2 Attagene TRANS reporter, ERRg transactivation
Chain of Estrogen-related receptor gamma (Homo sapiens) (P62508 whole entry, looked up, the tested form may be a part): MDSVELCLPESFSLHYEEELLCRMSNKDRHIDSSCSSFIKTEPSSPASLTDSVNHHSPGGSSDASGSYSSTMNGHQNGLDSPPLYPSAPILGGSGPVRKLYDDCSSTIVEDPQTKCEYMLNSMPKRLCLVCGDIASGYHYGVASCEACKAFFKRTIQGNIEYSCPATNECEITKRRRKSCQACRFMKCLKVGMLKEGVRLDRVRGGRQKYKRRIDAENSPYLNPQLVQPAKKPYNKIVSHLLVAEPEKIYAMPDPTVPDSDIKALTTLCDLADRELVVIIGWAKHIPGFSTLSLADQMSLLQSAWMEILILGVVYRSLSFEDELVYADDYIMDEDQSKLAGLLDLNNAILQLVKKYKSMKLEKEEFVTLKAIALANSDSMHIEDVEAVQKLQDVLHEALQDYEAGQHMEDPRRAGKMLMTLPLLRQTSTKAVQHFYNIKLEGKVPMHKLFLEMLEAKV
Outline: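 HepG2 cells transiently transfected with multiplexed GAL4-UAS reporter units driven by chimeric NR-Gal4 proteins; 24 h exposure. Reporter mRNA quantified by RT-PCR, fluorescent labelling, HpaI digestion and capillary electrophoresis; gain of signal vs DMSO.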

[9] = biological target: Estrogen receptor (Homo sapiens) (UniProt P03372); experiment: ATG_ERa_TRANS: Attagene TRANS-FACTORIAL HepG2 Assay for human Estrogen Receptor alpha (ERa) (AID 2282970; active = hit-call score of the fitted dose curve at least 0.9, where 1 is the maximum); conditions: HepG2 Attagene TRANS ERa GAL4 reporter, mRNA
Chain of Estrogen receptor (Homo sapiens) (P03372 whole entry, looked up, the tested form may be a part): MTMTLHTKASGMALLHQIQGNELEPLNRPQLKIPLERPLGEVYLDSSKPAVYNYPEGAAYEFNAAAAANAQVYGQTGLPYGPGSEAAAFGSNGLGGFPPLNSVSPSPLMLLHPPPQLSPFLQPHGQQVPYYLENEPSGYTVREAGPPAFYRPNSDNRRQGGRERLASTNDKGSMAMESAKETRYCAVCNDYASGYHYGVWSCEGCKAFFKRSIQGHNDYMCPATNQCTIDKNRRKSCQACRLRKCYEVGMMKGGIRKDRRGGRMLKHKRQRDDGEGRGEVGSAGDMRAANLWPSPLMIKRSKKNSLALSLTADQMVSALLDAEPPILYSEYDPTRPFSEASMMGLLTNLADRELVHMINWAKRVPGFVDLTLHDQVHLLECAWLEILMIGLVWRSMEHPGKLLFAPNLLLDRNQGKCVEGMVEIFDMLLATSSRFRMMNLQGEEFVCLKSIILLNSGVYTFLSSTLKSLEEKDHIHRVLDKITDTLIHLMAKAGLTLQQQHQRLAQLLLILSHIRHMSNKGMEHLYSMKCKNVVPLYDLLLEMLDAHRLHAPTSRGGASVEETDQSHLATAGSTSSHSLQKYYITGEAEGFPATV
Outline: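 HepG2 cells transiently transfected with multiplexed GAL4-UAS reporter units; ERa activity read via exogenous chimeric NR-Gal4 protein. After 24 hour compound exposure, reporter mRNA measured by RT-PCR with 6-FAM labelling and capillary electrophoresis; gain-of-signal fitted relative to DMSO.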

[10] = biological target: Steroid hormone receptor ERR1 (Homo sapiens) (UniProt P11474); experiment: ATG_ERRa_TRANS: Attagene TRANS-FACTORIAL HepG2 Assay for human Estrogen-Related Receptor alpha (ERRa) (AID 2282971; active = hit-call score of the fitted dose curve at least 0.9, where 1 is the maximum); conditions: HepG2 Attagene TRANS reporter, ERRa transactivation
Chain of Steroid hormone receptor ERR1 (Homo sapiens) (P11474 whole entry, looked up, the tested form may be a part): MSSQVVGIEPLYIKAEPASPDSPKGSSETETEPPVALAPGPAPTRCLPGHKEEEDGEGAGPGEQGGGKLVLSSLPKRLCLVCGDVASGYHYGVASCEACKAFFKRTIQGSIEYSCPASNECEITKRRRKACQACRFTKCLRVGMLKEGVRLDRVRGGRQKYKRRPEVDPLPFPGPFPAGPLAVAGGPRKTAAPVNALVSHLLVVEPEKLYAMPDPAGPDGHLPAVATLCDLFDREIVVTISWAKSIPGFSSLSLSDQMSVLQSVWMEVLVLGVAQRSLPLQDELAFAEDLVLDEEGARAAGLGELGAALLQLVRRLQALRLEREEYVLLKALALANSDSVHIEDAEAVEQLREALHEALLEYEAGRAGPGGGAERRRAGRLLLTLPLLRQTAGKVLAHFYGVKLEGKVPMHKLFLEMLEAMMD
Outline: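 HepG2 cells transiently transfected with multiplexed GAL4-UAS reporter units reading chimeric ERRa-Gal4 activity; 24 h compound exposure. Reporter mRNA measured by RT-PCR, 6-FAM labelling, HpaI digest and capillary electrophoresis; gain of signal fitted versus DMSO baseline.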

Measured: AC50

O=C(Oc1ccccc1)c1cccc(C(=O)Oc2ccccc2)c1
inactive: [1] | [2] | [3] | [4] | [5] | [6]

CCCCCCC(C=O)=Cc1ccccc1
active: [4] 60 µM
inactive: [1] | [3] | [7] | [4] | [5] | [6]

O=C1NC(=O)C(c2ccccc2)(c2ccccc2)N1
inactive: [1] | [2] | [4]

NC=O
inactive: [1] | [2] | [3] | [4] | [8]

CO[C@@H]1COCC[C@@H]1N[C@@H]1CC[C@@](C(=O)N2CCc3ncc(C(F)(F)F)cc3C2)(C(C)C)C1
inactive: [1] | [2] | [3] | [4] | [5] | [6]

NCCOCCOCCN
inactive: [1] | [3] | [7] | [4] | [5]

CCCCC(CC)CO (stereo not drawn)
inactive: [1] | [3] | [7] | [4]

O=C1CCCCC1
not listed: [2] | [5] | [8]
inactive: all other assays above

O=C(O)c1cccnc1
inactive: [1] | [2] | [7] | [4] | [5] | [6]
active: [4] 25.2 µM

O=Cc1ccccc1C=O
inactive: [1] | [2] | [4] | [6]

CCCCC(CC)COC(=O)CCCCCCCC(=O)OCC(CC)CCCC (stereo not drawn)
inactive: [1] | [2] | [7] | [10] | [4]

CCCCc1nc2cccnc2n1Cc1ccc(-c2ccccc2-c2nnn[nH]2)cc1
inactive: [1] | [3] | [7] | [9] | [4] | [5]

COc1ccc(C(=O)Nc2nc3ccccc3c(NCc3ccccc3)c2C#N)cc1
not listed: [3] | [6] | [7]
inactive: all other assays above

COC(=O)[C@H]1[C@H]2C[C@@H]3c4[nH]c5cc(OC)ccc5c4CCN3C[C@H]2C[C@@H](OC(=O)c2cc(OC)c(OC)c(OC)c2)[C@@H]1OC
inactive: [1] | [2] | [4]

CC(=O)CC(c1ccccc1)c1c(O)c2ccccc2oc1=O (stereo not drawn)
inactive: [1] | [2] | [3] | [4] | [5] | [6]

CCCC[C@H]1CN(CC2CCOCC2)C(=O)OC12CCN(C1(C)CCN(C(=O)c3c(C)ncnc3C)CC1)CC2
inactive: [1] | [3] | [7] | [10] | [4] | [5]

CC(C)c1cccc(C(C)C)c1NC(=O)NS(=O)(=O)c1cc(C(C)(C)O)co1
active: [3] 29.7 µM
inactive: [1] | [2] | [4] | [6]

NC1CCCCC1
inactive: [1] | [2] | [3] | [4] | [6]

O=C1c2c(O)cccc2Cc2cccc(O)c21
inactive: [1] | [2] | [4] | [6]

O=C1OC(c2ccc(O)cc2)(c2ccc(O)cc2)c2ccccc21
inactive: [2] | [5]
active: [1] 46.8 µM | [3] 6.27 µM | [4] 30 µM

CCCCOC(=O)CCCCC(=O)OCCCC
inactive: [1] | [2] | [3] | [4] | [5] | [8]

N[C@@H](Cc1c[nH]c2ccccc12)C(=O)O
inactive: [1] | [2] | [3] | [4] | [5] | [6]

CCOCCOCCO
not listed: [3] | [7] | [9]
inactive: all other assays above

CC(=O)OC1CC(C)OC(C)O1 (stereo not drawn)
not listed: [3] | [9]
inactive: all other assays above

NC(=Nc1ccccc1)Nc1ccccc1
active: [4] 57.2 µM
inactive: [1] | [2] | [9] | [5]

C#CC(O)C(CC)CCCC (stereo not drawn)
inactive: [1] | [2] | [7] | [4] | [5]
